High-throughput results as filed in PubChem.
CHRM1 agonist – human M1 muscarinic receptor agonists, primary screen, Fluo-8 calcium fluorescence, CHO-K1 cells, HTS; Muscarinic acetylcholine receptor M1 (Homo sapiens), P11229; CHO-K1 hM1, agonist mode; 0% DMSO, 100% acetylcholine EC100; activation, % at 3 µM; 360,000 tested, 0.33% active;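 active = activation above the run's mean compound activation plus 3 SD, cut at about 16% in these data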;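 also: peak over basal fluorescence ratio within a 140 s kinetic read after compound addition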
Target sequence (P11229 whole entry, looked up): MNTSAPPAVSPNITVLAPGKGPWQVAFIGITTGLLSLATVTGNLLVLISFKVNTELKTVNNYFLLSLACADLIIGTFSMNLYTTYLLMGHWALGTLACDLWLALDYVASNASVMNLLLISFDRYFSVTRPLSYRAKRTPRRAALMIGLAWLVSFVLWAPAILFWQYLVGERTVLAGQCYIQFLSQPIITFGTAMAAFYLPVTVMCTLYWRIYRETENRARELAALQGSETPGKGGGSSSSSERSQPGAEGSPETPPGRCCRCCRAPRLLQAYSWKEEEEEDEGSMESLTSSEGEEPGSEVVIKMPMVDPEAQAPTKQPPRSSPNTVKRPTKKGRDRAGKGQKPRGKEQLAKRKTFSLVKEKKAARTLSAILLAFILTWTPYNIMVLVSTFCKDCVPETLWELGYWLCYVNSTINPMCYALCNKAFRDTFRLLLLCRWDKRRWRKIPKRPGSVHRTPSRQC
CHO-K1 Ca PAM – nonselective calcium activators in parental CHO-K1 cells, primary screen, counter-screen for M1 PAM project, cell-based, Fluo-8 calcium fluorescence, full deck, 1536-well | ATP EC20; 0% at ATP EC20, 100% at ATP max | activation, % at 3 µM | 360,000 tested, 0.02% active | AID 602247, 2012;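 active = activation above the run cutoff, the mean activation of all test compounds plus 3 SD, cut at about 40% in these data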;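 also: peak over basal fluorescence ratio in a 140 s read after ATP addition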
M1 PAM – human M1 muscarinic receptor positive allosteric modulators, primary screen, CHO-K1 cells, Fluo-8 calcium fluorescence, 1536-well | 360,000 tested, 0.088% active | activation, % at 3 µM | CHO-K1 hM1, ACh EC20; 0% = ACh EC20, 100% = maximal ACh | Muscarinic acetylcholine receptor M1 (Homo sapiens), P11229; in the data active = activation above about 19%, passing the limit was not always enough
CHO-K1 Ca ag – counter-screen for M1 agonists: effect in parental CHO-K1 cells | Fluo-8 calcium fluorescence; scaled to maximal ATP response, vehicle zero | activation, % at 3 µM | 360,000 tested, 0.48% active; in the data active = activation above about 15%;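 also: untransfected CHO-K1 host cells lacking M1 receptor as counterscreen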
CHO-K1 Ca antag – nonselective inhibitor or artifact in parental CHO-K1 cells | ATP-induced calcium, Fluo-8 fluorescence | inhibition, % at 3 µM | 360,000 tested, 0.6% active | AID 602250;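 active = inhibition above a per-plate cutoff, the plate's mean sample inhibition plus 3 SD, cut at about 24% in these data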
CHRM1 antagonist – human M1 muscarinic receptor antagonists, primary screen, CHO-K1 cells, Fluo-8 calcium fluorescence, 1536-well; Muscarinic acetylcholine receptor M1 (Homo sapiens), P11229; AID 588852, 2011; CHO-K1 hM1, ACh EC80 antagonist; 360,000 tested, 1.3% active; inhibition, % at 3 µM;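 active = percent inhibition above its own plate's cutoff, namely the mean of that plate's compound wells plus 3 SD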;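 also: peak over basal fluorescence ratio during 140 s after agonist addition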
Large screens that a line does not name were inactive. Only some compounds are listed: those with a hit (about 2.3% of all), similar ones and a draw of the others.

CCC(O)c1c(-c2ccccc2)nn(C)c1Cl (stereo not drawn)	none
OC1CC2CCC(C1)N2CCCN1c2ccccc2Sc2ccc(Cl)cc21 (stereo not drawn)	CHRM1 antagonist 67
O=C(CSc1nccc(=O)[nH]1)Nc1cccc2ccccc12	none
Cc1csc2c(N3CCN(C(=S)Nc4ccc(F)cc4F)CC3)ncnc12	CHRM1 agonist 22.8, CHO-K1 Ca ag 22.8
N#Cc1c(SCC(=O)Nc2nccs2)nc2c(c1-c1ccco1)CCCC2	none
S=C(NCCc1ccccc1)Nc1ccccc1Cl	none
Cn1c(=O)c(NCCc2ccccc2)c2c3c(cccc31)C(=O)c1ccccc1-2	CHRM1 agonist 166, CHO-K1 Ca ag 124, CHO-K1 Ca antag 70, CHRM1 antagonist 80
CCCOC(=O)c1ccc(Oc2coc3c(CN(CC)CC)c(O)ccc3c2=O)cc1	CHRM1 antagonist 89
CCOC(=O)C(C)Sc1cc(CS(=O)(=O)c2ccccc2)nc(-c2ccccc2)n1 (stereo not drawn)	none
COC(=O)CC/C(O)=C1\C(=O)CC(C)(C)CC1=NCCc1nc2ccccc2[nH]1	none
COc1ccc(OC)c(C2=C/C(=C/c3ccccn3)C(=O)O2)c1	none
Cc1cnc(NC(=O)COc2ccccc2)s1	CHO-K1 Ca antag 25
COc1ccc(CN2C(=O)C(CC(=O)NCCCCc3ccccc3)CC(C(=O)N(C)C)=C2C)cc1 (stereo not drawn)	CHRM1 agonist 53
COC(=O)c1ccccc1-c1c2ccc(=N)cc-2oc2cc(N)ccc12	CHRM1 agonist 890.2, CHO-K1 Ca ag 678.1, CHO-K1 Ca antag 88.3, CHRM1 antagonist 101.9
COc1ccc(CN(C(=O)Cc2c[nH]c3ccccc23)C(C(=O)NC2CCCCC2)c2ccc(C)o2)cc1 (stereo not drawn)	none
C=CCOc1cccc(NC(=O)c2ccccc2SC)c1	none
CCN(C(=O)c1cccs1)c1nc(-c2ccc(OC)cc2)cs1	none
CC(C)(C)n1nnnc1C(c1cccs1)N(Cc1ccccc1)Cc1ccco1 (stereo not drawn)	none
CCN1CCN(CC(=O)N2c3ccccc3Sc3ccccc32)CC1	CHRM1 antagonist 76
N#CC1CC(c2ccccc2)=NN1c1ccccc1[N+](=O)[O-] (stereo not drawn)	CHO-K1 Ca antag 24
CCOC(=O)c1c(NC(=O)COC(=O)c2cnccn2)sc(C)c1C	none
O=C(NCc1cccc(Cl)c1)c1cc(=O)[nH]c2ccccc12	none
COc1ccc(CN(C)C(=O)/C=C/[C@H]2O[C@@H](n3cc(C)c(=O)[nH]c3=O)C[C@@H]2O)cc1OC	none
c1ccc(Sc2ncccn2)nc1	none
O=C(CNC1CCCC1)Nc1ccc(S(=O)(=O)N2CCCCC2)cc1	none
Cc1ccc(C(=O)NC2CCN(CC(=O)Nc3ccccc3Cl)CC2)cc1	CHO-K1 Ca ag 16
CC(=O)c1ccc(NC(=O)COC(=O)c2c3c(nc4ccccc24)/C(=C\c2cccs2)CCC3)cc1	none
OC(CCN1CCC2CCC(C2)C1)c1ccc(Br)cc1 (stereo not drawn)	CHRM1 antagonist 37
CC(=O)c1c(C)nn(CC(=O)NC2CCCN(Cc3ccc(CC(C)C)cc3)C2)c1C (stereo not drawn)	CHRM1 antagonist 47
CCOC(=O)[C@@H]1[C@H]2COc3cc(OC)ccc3[C@@H]2N2C(=O)N(c3ccc(C(F)(F)F)cc3)C(=O)[C@@]12C	none
CCn1c(SCc2cccc(C)c2)nnc1-c1ccc(C)cc1	CHO-K1 Ca ag 16
COc1ccc(C(=O)N2CCCCCC2)cc1S(=O)(=O)N1CCOCC1	none
COc1ccc(/C=N/NC(=O)c2ccoc2C)cc1CN1CCN(c2ccc(F)cc2)CC1	none
O=C(CCN1CCN(Cc2ccccc2)CC1)Nc1ccc(OCc2ccccc2)cc1	CHRM1 antagonist 24.4
O=C(C[C@H]1C/C=C\CC[C@H](Cc2ccc(F)cc2)C(=O)O[C@@H](c2ccccc2)CNC1=O)N[C@H](CO)Cc1ccccc1	CHRM1 agonist 36
CCCCCCCC[n+]1cccc(C(=O)N(CC)CC)c1	none
COc1ccc(/C=N/NC(=O)c2nc(-c3ccccc3)n(-c3ccccc3)n2)cc1OC	CHO-K1 Ca antag 25
CCN(CC)c1ccc(/C=N/N2CCOCC2)cc1	none
O=C(c1cc(-c2ccccc2)nc2ccccc12)N1N=C(C(F)F)CC1(O)C(F)F (stereo not drawn)	M1 PAM 22
CCOCC(=O)N1CCCC(C(=O)OCC)C1 (stereo not drawn)	CHRM1 antagonist 101
CC1=C(C)CC(C(=O)NC2CCN(C(C)C)CC2)C(C(=O)O)C1 (stereo not drawn)	CHRM1 antagonist 50
Cc1ccc(NC(=O)CSc2ccc(S(=O)(=O)N3CCCC3)cn2)cc1F	CHO-K1 Ca ag 16
COC(=O)c1ccc(CN2CCN(Cc3ccccc3)C(CCO)C2)cc1 (stereo not drawn)	none
OCCN(Cc1cccnc1)Cc1ccccn1	CHRM1 antagonist 59
O=C(Nc1ccccc1Cl)c1cc(C2CCCCN2C(=O)C2CCCCC2)on1 (stereo not drawn)	none
COc1ccc(CCNC(=O)CSc2nnc3ccc(-c4cccnc4)nn23)cc1	none
CCOC(=O)c1c(NC(=O)CSc2n[nH]c(-c3ccco3)n2)sc(C)c1C	CHO-K1 Ca antag 24
C/C(=N/OC(=O)c1c(-c2c(Cl)cccc2Cl)noc1C)c1cnccn1	CHRM1 antagonist 77
CC(C)(C)C(=O)Nc1nc(-c2ccc3c(c2)OCO3)cs1	CHO-K1 Ca ag 15
CCOc1ccc(CN(C)CC(=O)Nc2cccc(S(=O)(=O)N(C)c3ccccc3)c2)cc1	CHO-K1 Ca ag 18
CC1(C)Cc2cccc(OCC(=O)Nc3cc(C(F)(F)F)ccc3N3CCOCC3)c2O1	CHO-K1 Ca antag 30.3
CC1Cc2cc(S(=O)(=O)N3CCN(c4ccccc4F)CC3)ccc2N1C(=O)C1CC1 (stereo not drawn)	none
CN1CC(=O)N2C(c3ccc(Cl)cc3)c3[nH]c4ccccc4c3C[C@H]2C1=O (stereo partly drawn)	CHO-K1 Ca ag 24
S=c1[nH]nc(-c2ccncc2)n1/N=C/C=C/c1ccccc1	none
COc1ccc(Br)c(C(=O)N2CCCC2(C)C(=O)NCC(C)C)c1 (stereo not drawn)	CHO-K1 Ca antag 27
C=CCN(CC=C)C(=O)C1c2ccccc2Oc2ccccc21	none
COc1cccc(NC(=O)C2CCN(S(=O)(=O)c3ccc(N4CCCC4=O)cc3)CC2)c1	none
COc1ccc(NC(=O)COc2ccccc2C(=O)NCC(c2ccccc2)N(C)C)cc1Cl (stereo not drawn)	CHRM1 antagonist 73
